Laboratory results published in PubChem BioAssay (NCI).
Compounds without any hit were thinned out: in the full panel of roughly 83,000, 20% have a hit.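 Negative percent growth values reflect cell death: -40 means 40% of the cells present at the start died, and -100 means all died.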 The source made the active and inactive calls.

system: HT29 colon; test: NCI-60 one-dose screen, 48 h (100 = growth as untreated, 0 = no growth, -100 = all killed); settings: 10 µM unless noted
Method: Growth inhibition of the HT29 human tumor cell line is measured as a screen for anti-cancer activity. Cells are grown in 96 well plates and exposed to the test compound for 48 hours. Compounds are tested at a single concentration, which is 10^-5 M for most compounds. The reported endpoint is percent growth (GI% or GIPRCNT), where numbers from 0 - 100% represent growth inhibition, and numbers from -100% - 0 represent cell death. For example, a value of 40 represents 60% growth inhibition. A value of 0 means no net growth occurred over the course of the experiment. A value of -40 indicates 40% of cells at the beginning of the experiment died by the end of the experiment. A value of -100 means all cells are dead at the end of the experiment.
NCI-60 Human Tumor Cell Lines Screen was performed using the standard one-dose NCI protocol, which is described in more detail at https://dtp.cancer.gov/discovery_development/nci-60/default.htm.
Compounds with GIPRCNT values below 10 were considered active. Activity score was based on GIPRCNT using the following formula: […]
Score is 0 for GIPRCNT values of 100 or above, 50 for GIPRCNT values of 0, and 100 for GIPRCNT values of -100.

| SMILES | growth |
| --- | --- |
| CN1C(=O)/C(=C\c2nc([P+](c3ccccc3)(c3ccccc3)c3ccccc3)c(N3CCOCC3)o2)SC1=S | 98.3% (inactive) |
| COc1ccc(Nc2nnc(-c3ccc(OC)c(OC)c3)o2)cc1 | 90.9% (inactive) |
| O=C1/C(=C\c2ccc3nccnc3c2)SC(=S)N1CCc1ccc(O)cc1 | 112% (inactive) |
| CCN1C(=S)N(c2ccccc2)C2C1NN=c1s/c(=C3\C(=O)N(C(C)C)c4ccccc43)c(=O)n12 (stereo not given) | 69.6% (inactive) |
| Cc1cc(C(=O)Nc2ncc(Cc3cccc(C(F)(F)F)c3)s2)c2ccccc2n1 | 8.85% (active) |
| CC(=O)/C(=C\c1c(-c2ccccc2)[nH]c2ccccc12)S(C)(=O)=O | 4.54% (active) |
| COc1ccc2c(c1)N(CCO)C1=C(C(=O)OC1)C2c1cccc(F)c1 (stereo not given) | 3.98% (active) |
| COc1ccc(CNc2c3ccccc3nc3ccccc23)cc1 | 19.3% (inactive) |
| COc1ccc(-c2nc3cc(C(=O)NCc4ccccc4)ccc3n2C2CCCCC2)cc1 | 28.1% (inactive) |
| COC(=O)c1nc(-c2ccccc2)oc1S(=O)(=O)Cc1ccccc1 | 49.4% (inactive) |
| Cn1cc(-c2nonc2-c2cn(C)c3ccccc23)c2ccccc21 | 6.32% (active) |
| CCN(CC)CCn1c2ccc(O)cc2c2sc3cc(O)ccc3c(=O)c21 | 27.1% (inactive) |
| O=C(COc1ccc(-c2nc3cc(Cl)c(Cl)cc3[nH]2)cc1)N=Nc1c(O)[nH]c2ccc(Cl)cc12 | 33.4% (inactive) |
| Cc1cc(=O)oc2cc(OCc3nn4c(Nc5nc6ccccc6s5)c(-c5ccccc5)nc4s3)ccc12 | 102% (inactive) |
| COc1cc(NS(=O)(=O)c2ccc(-c3cnc(C4CC4)o3)cc2)ccc1F | 2.64% (active) |
| Nc1nc2ccccc2c2c1S(=O)(=O)c1ccc(Cl)cc1C2=O | 7.01% (active) |
| COc1ccc(C/C(C)=C(\c2ccc(Cl)cc2)c2ccc(OCCN3CCCCC3)cc2)cc1 | 81.2% (inactive) |
| CC(C)(C)[Si](C)(C)OC1[C@@H](CNC(=O)NC(=O)NC(N)=O)O[C@@H](n2cnc3c(NC(=O)Nc4ccccc4)ncnc32)[C@H]1O[Si](C)(C)C(C)(C)C (stereo not given in full) | 10.5% (inactive) |
| COCCn1cc(-c2csc(-c3cn(C)c4ccc(Br)cc34)n2)c2cccnc21 | 26% (inactive) |
| CCOC(=O)C1=C(N)Oc2c(sc3c(F)cccc23)C1c1ccc(O)cc1 (stereo not given) | 30.7% (inactive) |

| SMILES | growth |
| --- | --- |
| N#Cc1ccc(O)c(C2=NCC(c3ccccc3)O2)c1 (stereo not given) | 46.2% (inactive) |
| CCCOC(=O)Nc1nc2ccc(SCC(C)C)cc2s1 | 15.9% (inactive) |
| O=C1C(Cl)=C(Nc2ccc(S(=O)(=O)N3CCOCC3)cc2)C(=O)c2ccccc21 | 49.2% (inactive) |
| Nc1nc2ccccc2c2c(=O)c3cccc(Cl)c3sc12 | 92.7% (inactive) |
| Cc1cn(-c2cc(NC(=O)c3cncc(C#Cc4cnc(N)c5ncccc45)c3)cc(C(F)(F)F)c2)cn1 | 35.4% (inactive) |
| Cc1ccc(CNc2ccc3nc(CCC4CCCCC4)[nH]c3c2)cc1 | 9.91% (active) |
| C=C(C)[C@@H]1CC[C@]2(C(=O)O)CC[C@]3(C)[C@H](CC[C@@H]4[C@@]5(C)CCC(NC(=O)c6cccc(OC(C)=O)c6OC(C)=O)C(C)(C)[C@@H]5CC[C@]43C)[C@@H]12 (stereo not given in full) | 8.01% (active) |
| CNC(=O)c1[nH]cc(-c2ccc(OC)cc2)c1-c1cc(OC)c2c(c1OC)OCO2 | 108% (inactive) |
| OCCn1cc(-c2nc(-c3c[nH]c4ncccc34)cs2)c2cc(F)ccc21 | 46.8% (inactive) |
| O=C(Nc1nc2cc(C(=O)N3CCN(C(c4ccccc4)c4ccccc4)CC3)ccc2o1)c1ccc(NC2CCCCC2)c([N+](=O)[O-])c1 | 62.2% (inactive) |
| Cc1ccc(C2=Nc3c(N)ncnc3NC(c3cccc(Nc4ccnc5cc(C(F)(F)F)ccc45)c3)C2)cc1 (stereo not given) | 5.98% (active) |
| CC(C)c1ccc(C(=O)Nc2sc3c(c2C(N)=O)CCC(=O)C3)cc1 | 5.66% (active) |
| COC(=O)c1c(C)nc(C)c2c1C(=O)C(Br)=C(NCc1ccccc1)C2=O | 6.01% (active) |
| CN(c1cc2ncc(=O)[nH]c2cc1NC(N)=NCc1ccc(Cl)cc1)C1CCCCC1 | 22.7% (inactive) |
| C=C(C)[C@@H]1CCC[C@]2(COS(=O)(=O)c3ccc(C)cc3)CC[C@]3(C)[C@@H](CC[C@@H]4[C@@]5(C)CCCNC(C)(C)[C@@H]5CC[C@]43C)[C@@H]12 | -50.8% (active) |
| COC(=O)[C@]1(C)CCC[C@]2(C)[C@H]3C[C@H]4C(C(C)C)=C[C@]3(CC[C@H]21)[C@@H]1C(=O)CC[C@H](OCCC#N)[C@@H]14 | 69.6% (inactive) |
| Cn1ccnc1C(=O)/C=C/c1ccc(CC(=O)Nc2cc(C(F)(F)F)cc(C(F)(F)F)c2)cc1 | 66.4% (inactive) |
| O=S(=O)(Nc1cc(F)cc(Cl)c1)c1ccc(-c2cnc(C3CC3)o2)cc1 | 4.89% (active) |
| CCOC(=O)c1c(NC(=O)c2cccc(C(F)(F)F)c2)sc2c(CN(C)C)c(O)ccc12 | 13.5% (inactive) |
| COC(=O)c1c2c(c(C)[n+]([O-])c1C)C(=O)C(NCc1cccc(OC)c1)=CC2=O | 11.4% (inactive) |
